Bioassay records deposited in PubChem BioAssay by National Center for Advancing Translational Sciences (NCATS).
15-hLO inh = qHTS Assay for Inhibitors of 15-hLO (15-human lipoxygenase) | Potency, µM (top dose mostly 57.1 µM), usual class: inhibitors | purified 15hLO-1, xylenol orange hydroperoxide absorbance | Polyunsaturated fatty acid lipoxygenase ALOX15 (Homo sapiens), P16050 | 74,000 tested, 1.4% active; also: nearly all actives have a fitted effect of over 55% in size
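40 nM 15hLO-1 + cpd, 15 min RT; start w/ 50 uM AA (final), 6 min RT; stop/detect w/ 200 uM XO + 300 uM Fe(II) in 50 mM H2SO4, 30 min; A573/A405. Buffer 25 mM Hepes pH 7.5, 0.01% Triton X-100. No-enzyme wells as negative control.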
PK Bst = Pyruvate Kinase; purified pyruvate kinase, luminescence ATP production; ribose 5-phosphate activator present at AC10; Potency, µM; 51,000 tested, 1.2% active; AID 361, 2006; in the data active = potency below about 11 µM; inconclusive = mostly about 12 µM to 25 µM;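 the screen sought inhibitors and activators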
TSHR ag = qHTS Assay for Agonists of the Thyroid Stimulating Hormone Receptor | Thyrotropin receptor (Homo sapiens), P16473 | HEK293-CNG-TSHR cells (CNG channel as cAMP sensor), membrane potential dye, cAMP | Potency, µM (top dose mostly 57.1 µM), actives largely listed as activators | 73,000 tested, 0.48% active | AID 926, 2007; active = well fitted activation curve with a large enough effect in the main read-out, with a control signal flat, not every such curve was filed as active; inconclusive = small, poorly fitted or top-dose-only effect, or a change in a side signal; inactive = no such curve, though single readings can be large or run the other way; reference of the percent scale not stated here;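 also: the control signal comes from parental cells without the receptor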
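cAMP rise detected as CNG-channel membrane depolarization by fluorescent dye (emission 590 nm), 30 min after compound, following 60 min dye loading containing 100 uM RO 20-1724 at room temperature. Cells: TSHR/CNG HEK 293, with parental CNG HEK 293 as control.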
HEK293 cAMP cs = qHTS Assay for Agonists of the Thyroid Stimulating Hormone Receptor: Activators of Intracellular cAMP Concentrations in Parental HEK 293. Potency, µM (series often up to 57.1 µM), usual class: activators. 73,000 tested, 2.5% active. AID 938, 2007. parental HEK293 CNG cAMP sensor, membrane potential fluorescence; also: nearly all actives have a fitted effect of over 55% in size
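Counterscreen for endogenous-receptor signalling: CNG-channel HEK 293 cells report cAMP rise by membrane depolarization. After 60 min dye equilibration with 100 uM RO 20-1724, compounds incubated 30 min before bottom-read fluorescence at 590 nm.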
FLuc inh = qHTS Assay for Inhibitors of Firefly Luciferase; Luciferin 4-monooxygenase (Photinus pyralis), P08659; purified firefly luciferase, luminescence, 8 min; Potency, µM (series often up to 57.1 µM), usual class: inhibitors; 72,000 tested, 2.2% active; also: nearly all actives have a fitted effect of over 40% in size
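Here, luciferase activity is measured as luminescence following an 8 min room-temperature reaction at 10 uM ATP, pH 7.2. Every library sample is titrated.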
Tau filament bind = qHTS Assay for Tau Filament Binding. Microtubule-associated protein tau (Homo sapiens), P10636. recombinant tau filaments, thioflavin S fluorescence, 15 h; filaments grown with octadecylsulfate alongside compound. Potency, µM (highest dose often 57.1 µM). 71,000 tested, 2% active. AID 596, 2007;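 also: actives lower thioflavin S fluorescence by blocking filaments or displacing dye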
Target sequence (P10636 whole entry, looked up): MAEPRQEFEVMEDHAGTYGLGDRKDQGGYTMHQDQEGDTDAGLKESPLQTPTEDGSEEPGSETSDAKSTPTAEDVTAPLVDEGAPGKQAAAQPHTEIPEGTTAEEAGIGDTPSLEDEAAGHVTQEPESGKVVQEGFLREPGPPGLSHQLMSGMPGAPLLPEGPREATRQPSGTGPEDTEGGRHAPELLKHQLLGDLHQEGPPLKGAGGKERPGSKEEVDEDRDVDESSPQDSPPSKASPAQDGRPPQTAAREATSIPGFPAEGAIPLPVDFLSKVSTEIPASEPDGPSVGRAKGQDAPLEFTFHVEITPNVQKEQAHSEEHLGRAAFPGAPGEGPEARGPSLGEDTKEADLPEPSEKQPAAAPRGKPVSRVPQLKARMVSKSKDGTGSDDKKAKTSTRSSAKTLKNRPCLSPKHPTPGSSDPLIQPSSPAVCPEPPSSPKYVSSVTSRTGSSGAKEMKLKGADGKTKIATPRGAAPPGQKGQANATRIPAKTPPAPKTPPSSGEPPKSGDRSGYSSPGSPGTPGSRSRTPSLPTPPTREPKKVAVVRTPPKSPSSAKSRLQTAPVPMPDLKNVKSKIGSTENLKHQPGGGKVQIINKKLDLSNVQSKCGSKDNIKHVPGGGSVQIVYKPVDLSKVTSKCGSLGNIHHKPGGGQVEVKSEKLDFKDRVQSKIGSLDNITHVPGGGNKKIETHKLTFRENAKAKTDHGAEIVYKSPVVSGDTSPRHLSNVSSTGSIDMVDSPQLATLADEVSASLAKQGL
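Recombinant tau protein (human, 1 uM final) plus 30 uM ODS in HEPES pH 7.4 with NaCl, DTT and thioflavine S. Compound present from the start; fluorescence at 510 nm after 15 h, 37 C.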
Of the large screens only hits and unclear results are named; the others gave an inactive call. Rows were chosen to be rich in hits. Some 7.8% of all compounds tested hit in one or more screens of this group. Unless noted, calls follow the shape of the dose curve; as a rule, active = well fitted curve in the direction sought with a large enough effect; inconclusive = small, poorly fitted or top-dose-only effect, or another doubt; inactive = no such curve, though single readings can be large; an effect the other way counts as inactive or inconclusive.

CCN(CCCNC(=O)CCCN1C(=O)COc2ccc(C)cc21)c1cccc(C)c1	15-hLO inh inconclusive, Tau filament bind 16µM
CN(C)c1ccc(C(=O)C(O)c2ccc(C(C)(C)C)cc2)cc1 (stereo not drawn)	none (no result: PK Bst, TSHR ag)
O=C(CCCCCn1c(=O)[nH]c2ccccc2c1=O)NCCCN1CCN(c2ccccc2F)CC1	none
COc1ncc2nc(-c3ccccc3)c(=O)n(C[C@H]3CCCO3)c2n1	none (no result: PK Bst)
Cc1nc2cnc(N3CCOCC3)nc2n(CCc2ccccc2)c1=O	TSHR ag inconclusive, HEK293 cAMP cs 3.2µM (no result: PK Bst)
CN(C)c1ccc(-c2noc(-c3ccccc3O)n2)cc1	FLuc inh 1µM
COc1cccc(Cn2c(=O)c(C)nc3cnc(OCc4ccccc4)nc32)c1	TSHR ag inconclusive, HEK293 cAMP cs 16µM, Tau filament bind 32µM (no result: PK Bst)
COc1ccc(-n2c(N)c(C(=O)NCC3CCCO3)c3nc4ccccc4nc32)c(OC)c1 (stereo not drawn)	15-hLO inh inconclusive, Tau filament bind 25µM
Clc1c(CSc2nc3ccccc3o2)nc2sccn12	TSHR ag inconclusive, HEK293 cAMP cs 31.6µM
CC1(C)OC2CC3C4CC(F)C5=CC(=O)C=CC5(C)C4C(O)CC3(C)[C@]2(C(=O)CO)O1 (stereo partly drawn)	none (no result: PK Bst, TSHR ag, HEK293 cAMP cs, FLuc inh, Tau filament bind)
CC(C)CN1CC[C@@]2(CCCN(C(=O)c3ccco3)C2)C1	none (no result: PK Bst)
CC(=O)c1c(C)nc(-c2ccc(Cl)cc2)nc1N=CN(C)C	PK Bst inconclusive, Tau filament bind 25µM (no result: TSHR ag)
Cc1cccc(OCC(=O)Nc2cccc(O)c2)c1	none (no result: PK Bst)
COc1ccc(-n2c(Cc3cccn3C)nnc2SCC(=O)Nc2ccccc2C)cc1	none (no result: PK Bst)
Cc1c(NC(=O)c2cc(-n3cnnc3)ccc2Cl)cccc1-c1nc2ccccc2o1	PK Bst 5.7, FLuc inh 7.9µM (no result: TSHR ag)
O=C1[C@@H]2[C@H]3[C@H](O)[C@H](O)C/C(=N/OCc4ccccc4)[C@@H]3CC[C@H]2C(=O)N1c1ccc(F)cc1F	none (no result: PK Bst, Tau filament bind)
CC1(C)C(=O)C(c2ccccc2)=C2CN3C(=O)N(CCc4ccccc4)C(=O)C3(Cc3ccccc3)C=C21 (stereo not drawn)	none (no result: 15-hLO inh, PK Bst, FLuc inh)
CN(C)CCN1C(=O)CC[C@]2(C)C1=CC[C@@H]1[C@@H]2CC[C@]2(C)[C@H]1CC[C@]2(C)O	none (no result: PK Bst)
CSCCC(NC(=O)c1ccccc1)c1nc(-c2ccccc2)no1 (stereo not drawn)	TSHR ag inconclusive, HEK293 cAMP cs 16µM
C[C@@H]1O[C@@H](OC[C@@H]2O[C@@H](Oc3c(-c4ccc(O)c(O)c4)oc4cc(O)cc(O)c4c3=O)[C@H](O)[C@H](O)[C@@H]2O)[C@H](O)[C@H](O)[C@@H]1O	Tau filament bind inconclusive (no result: 15-hLO inh, PK Bst)
COc1ccc(N2CCN(C(=O)CNC(=O)Cn3c(C)cc4ccccc4c3=O)CC2)cc1	none
CCOC(=O)C1=C(N2CCCCC2)c2cc3c(n2C1=O)CCCC3	15-hLO inh inconclusive, Tau filament bind 15.8µM
NCOC(=O)Cc1ccc(Br)cc1	none (no result: PK Bst)
CON(C)C(=O)c1nnc2c3ccccc3n(S(=O)(=O)c3ccc(C)cc3)c2n1	none (no result: PK Bst, Tau filament bind)
Cn1c(=O)c2c(nc(CN3CCN(c4ccccc4)CC3)n2Cc2ccccc2F)n(C)c1=O	none
COc1ccc2c(c1)c(=O)oc1cc(OCC(=O)N3CCCC(C)C3)ccc12 (stereo not drawn)	TSHR ag inconclusive, HEK293 cAMP cs 32µM (no result: PK Bst)
O=P(O)(O)C(O)C(F)(F)C(F)(F)C(F)(F)C(F)F (stereo not drawn)	TSHR ag inconclusive, HEK293 cAMP cs 4µM
Cc1ccccc1Cn1cc(NC(=O)c2cc3nc(-c4ccco4)cc(C(F)(F)F)n3n2)cn1	15-hLO inh inconclusive, FLuc inh inconclusive, Tau filament bind 3.16µM
O=C(c1cc2nc(-c3ccco3)cc(C(F)(F)F)n2n1)N1CCN(c2ccc(F)cc2)CC1	15-hLO inh inconclusive, Tau filament bind 12.6µM (no result: PK Bst)
CCCCOc1ccc(S(=O)(=O)n2c(C)nc3ccccc32)cc1	TSHR ag inconclusive, HEK293 cAMP cs 3.2µM (no result: PK Bst)
CC1CCN(C(C(=O)Nc2ccc3c(c2)OCO3)c2ccccc2)CC1 (stereo not drawn)	none (no result: PK Bst, TSHR ag)
Cc1cc(C(=O)COC(=O)C2COc3ccccc3O2)c(C)n1CC1CCCO1 (stereo not drawn)	FLuc inh 15.8µM
CCOC(=O)Cc1csc(NC(=O)COc2ccc(N(C)S(=O)(=O)c3cccs3)cc2)n1	TSHR ag inconclusive, HEK293 cAMP cs 13µM
CCOC(=O)CSc1nc(-c2ccncc2)ccc1C#N	FLuc inh 7.9µM (no result: 15-hLO inh, TSHR ag, HEK293 cAMP cs, Tau filament bind)
CCCCOc1ccc(-c2nnn(CCC(=O)N3CCOCC3)n2)cc1	FLuc inh 6.31µM (no result: PK Bst)
COc1ccc(Oc2ncc3nc(C)c(=O)n(Cc4ccc(F)cc4)c3n2)cc1	TSHR ag inconclusive, HEK293 cAMP cs 16µM (no result: PK Bst)
COc1ccc(-c2cn3c(n2)CCC3)cc1	FLuc inh 15.8µM (no result: PK Bst)
COc1cc(OC)cc(-c2nc(-c3ccc(Br)cc3)no2)c1	none (no result: PK Bst)
C=CC(=O)CC	TSHR ag inconclusive (no result: PK Bst, FLuc inh)
Cc1nc2ccccc2c(=O)n1/N=C/c1c(O)ccc2oc3c(c12)CCCC3	TSHR ag inconclusive, HEK293 cAMP cs 16µM
CC(C)c1ccc2c(c1)CCC1C(C)(C(N)=O)CCCC21C (stereo not drawn)	none (no result: PK Bst, TSHR ag, HEK293 cAMP cs, FLuc inh, Tau filament bind)
Cc1ccc2c(c1)C(=O)[C@@]1(O)CCN(c3ccccc3)C1=N2	FLuc inh 13µM, Tau filament bind 25µM (no result: PK Bst)
